Laboratory results as given in PubChem BioAssay (NCI).
About 83,000 compounds went through this panel and 20% of them were active in at least one assay; those are over-represented in the sample as a whole.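 For each line, cells grew in 96-well plates with the test compound present at a single concentration for 48 hours.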 Active and inactive are the calls of the source. The calls were made as follows: active = growth percent below 10; inactive = the rest.

Legend:
Experiment in all cases: NCI-60 one-dose screen, 48 h (100 = growth as untreated, 0 = no growth, -100 = all killed)
HT29 colon = conditions: 10 µM unless noted
SNB-75 CNS = conditions: 10 µM unless noted
SNB-19 CNS = conditions: 10 µM unless noted
U251 CNS = conditions: 10 µM unless noted
PC-3 prostate = conditions: 10 µM unless noted
SK-MEL-5 melanoma = conditions: 10 µM unless noted
UACC-62 melanoma = conditions: 10 µM unless noted
LOX IMVI melanoma = conditions: 10 µM unless noted
SK-MEL-28 melanoma = conditions: 10 µM
SK-MEL-2 melanoma = conditions: 10 µM unless noted

Measured: growth

CN1CCN(Cc2ccc(NC(=O)c3[nH]ncc3Nc3cc(OC4CCCC4)ncn3)cc2)CC1
inactive: HT29 colon 14.3% | SNB-75 CNS 61.7% | SNB-19 CNS 59.8% | U251 CNS 41.1% | SK-MEL-5 melanoma 14.5% | UACC-62 melanoma 29.2% | LOX IMVI melanoma 17.9% | SK-MEL-28 melanoma 53.1% | SK-MEL-2 melanoma 49.4%
active: PC-3 prostate 8.34%

COc1cc(C(C)n2cc(-c3ccccc3)nn2)ccc1OC1CCCCC1 (centres undefined)
inactive: HT29 colon 82.3% | SNB-75 CNS 68.1% | SNB-19 CNS 68.7% | U251 CNS 81% | PC-3 prostate 69.6% | SK-MEL-5 melanoma 29.9% | UACC-62 melanoma 55.7% | LOX IMVI melanoma 63.1% | SK-MEL-28 melanoma 95.1% | SK-MEL-2 melanoma 92.8%

CCc1ccc(CNCC(O)c2ccccc2)cc1 (centres undefined)
inactive: HT29 colon 28.7% | SNB-75 CNS 61.8% | SNB-19 CNS 79.7% | U251 CNS 60% | PC-3 prostate 52.7% | SK-MEL-5 melanoma 68.6% | UACC-62 melanoma 84.5% | LOX IMVI melanoma 68.7% | SK-MEL-28 melanoma 74.7% | SK-MEL-2 melanoma 90.9%

O=C(c1nc2ccccc2[nH]1)C1C(c2cccc([N+](=O)[O-])c2)C2CC3CCCCC3N2[C@@]12C(=O)Nc1cc(Cl)ccc12 (some centres undefined)
inactive: HT29 colon 13.5% | SNB-75 CNS 15.1% | SNB-19 CNS 39.1% | U251 CNS 32.4% | PC-3 prostate 19.6% | SK-MEL-5 melanoma 45.4% | UACC-62 melanoma 33.5% | LOX IMVI melanoma 19.7% | SK-MEL-28 melanoma 55.3% | SK-MEL-2 melanoma 41.4%

CCCCC1COc2cccc3c2N1C=C/C3=C\C(=O)N(C)c1ccccc1 (centres undefined)
inactive: HT29 colon 49.7% | SNB-75 CNS 72.1% | SNB-19 CNS 52.3% | U251 CNS 33.9% | PC-3 prostate 51.2% | SK-MEL-5 melanoma 13.4% | UACC-62 melanoma 36% | LOX IMVI melanoma 51.2% | SK-MEL-28 melanoma 75% | SK-MEL-2 melanoma 71.1%

O=C(CSc1nc2ccccc2c(=O)n1-c1ccccc1)Nc1ccc(C(=O)/C=C/c2ccc(Cl)cc2)cc1
inactive: HT29 colon 100% | SNB-75 CNS 114% | SNB-19 CNS 96.1% | U251 CNS 106% | PC-3 prostate 103% | SK-MEL-5 melanoma 103% | UACC-62 melanoma 86% | LOX IMVI melanoma 101% | SK-MEL-28 melanoma 106% | SK-MEL-2 melanoma 99.9%

COc1ccc(C2C3=C(COC3=O)N(CCO)c3cc4c(cc32)CCC4)cc1 (centres undefined)
inactive: HT29 colon 15.4% | SNB-75 CNS 42.4% | SNB-19 CNS 62.2% | U251 CNS 42% | PC-3 prostate 54.6% | SK-MEL-5 melanoma 35.7% | UACC-62 melanoma 48.3% | LOX IMVI melanoma 51% | SK-MEL-2 melanoma 77.9%

CCOc1cccc(/C=N/NC(=O)C(=O)Nc2cccc(C(F)(F)F)c2)c1O
active: SK-MEL-5 melanoma -25.5% | UACC-62 melanoma 2.68% | LOX IMVI melanoma 6.47%
inactive: HT29 colon 41.3% | SNB-75 CNS 68.1% | SNB-19 CNS 41.3% | U251 CNS 22.9% | PC-3 prostate 44.5% | SK-MEL-28 melanoma 44.6% | SK-MEL-2 melanoma 36.9%

NCCOc1ncccc1/C=C1\c2ccccc2-c2ccc([N+](=O)[O-])cc21
active: HT29 colon -6.91% | SNB-75 CNS -81.1% | SNB-19 CNS -6.38% | U251 CNS -75% | PC-3 prostate 3.4% | SK-MEL-5 melanoma -97.5% | UACC-62 melanoma -81.5% | LOX IMVI melanoma -91.1% | SK-MEL-28 melanoma -22% | SK-MEL-2 melanoma -21.2%

NS(=O)(=O)c1ccc(CCN=C=S)cc1
inactive: HT29 colon 14.7% | SNB-75 CNS 29.1% | SNB-19 CNS 73.5% | U251 CNS 27.6% | PC-3 prostate 47% | SK-MEL-5 melanoma 74.7% | UACC-62 melanoma 68.5% | SK-MEL-2 melanoma 63%
active: LOX IMVI melanoma -27.9%

O=c1oc2ccc(-c3ccc(F)cc3F)cc2c(=O)n1-c1cccc(C(F)(F)F)c1
active: SNB-75 CNS -7.33% | U251 CNS 4.94% | PC-3 prostate 3.58% | SK-MEL-5 melanoma -76.4% | UACC-62 melanoma 7.26% | SK-MEL-2 melanoma -15.9%
inactive: HT29 colon 31.3% | SNB-19 CNS 14.4% | LOX IMVI melanoma 25.7%

CN1CCN(Cc2ccc(C(=O)Nc3cncc(C#Cc4cnc(N)c5ccccc45)c3)cc2C(F)(F)F)CC1
inactive: UACC-62 melanoma 42.7%
active: HT29 colon -53.2% | SNB-75 CNS -96.4% | SNB-19 CNS -47.5% | U251 CNS -70.5% | PC-3 prostate -18.8% | SK-MEL-5 melanoma -94.6% | LOX IMVI melanoma -92.4% | SK-MEL-2 melanoma -53.9%

O=C(CCN1C(=O)c2ccccc2C1=O)Nc1ccc(Cl)cc1
inactive: HT29 colon 44.4% | SNB-75 CNS 94.5% | SNB-19 CNS 90.3% | U251 CNS 62.2% | PC-3 prostate 71.7% | SK-MEL-5 melanoma 81% | UACC-62 melanoma 87.4% | LOX IMVI melanoma 60.2% | SK-MEL-2 melanoma 98.7%

CCOc1c(Br)cc(C2C(C(=O)OC)=CN(C)C=C2C(=O)OC)cc1OC
inactive: SNB-75 CNS 47.3% | SNB-19 CNS 89% | U251 CNS 51% | PC-3 prostate 60.7% | SK-MEL-5 melanoma 19.6% | UACC-62 melanoma 71.3% | LOX IMVI melanoma 54.9% | SK-MEL-2 melanoma 65.7%
active: HT29 colon 6.47%
